Assay outcomes deposited in PubChem by several laboratories.
Compounds with a hit are over-represented: about 3.3% of the library has one in this group of screens.
ROMK primary = modulators of human ROMK potassium channel. P48048. Tet-inducible ROMK, thallium flux fluorescence; actives lie on both sides. B-score at 10 µM. 2% of 130,000 active. AID 1918;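 active = signal ratio slope over the read window, or its plate-corrected B-score, at least 3 SD from the plate mean, either direction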;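 also: B-score of the F/F0 ratio slope over 7 to 12 s after thallium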
Target sequence (P48048 whole entry, looked up): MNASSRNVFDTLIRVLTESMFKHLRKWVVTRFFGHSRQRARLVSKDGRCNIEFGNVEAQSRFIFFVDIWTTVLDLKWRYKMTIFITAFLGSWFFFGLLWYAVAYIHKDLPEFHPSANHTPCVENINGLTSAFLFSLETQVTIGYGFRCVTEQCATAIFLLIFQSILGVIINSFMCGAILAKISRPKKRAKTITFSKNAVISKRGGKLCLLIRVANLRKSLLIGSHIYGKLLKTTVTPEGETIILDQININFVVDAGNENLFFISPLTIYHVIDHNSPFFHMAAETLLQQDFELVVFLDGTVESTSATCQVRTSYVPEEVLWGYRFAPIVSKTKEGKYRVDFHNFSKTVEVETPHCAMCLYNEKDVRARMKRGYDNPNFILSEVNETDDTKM
PERK inhibitor = blocks human PERK kinase; AID 1416; Q9NZJ5; CHO PERK-DD fusion, SEAP luminescence translation reporter; inhibition, % at 5.6 µM; 0.17% of 220,000 active;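 active = inhibition above the mean inhibition of all tested compounds plus 3 SD, set separately per screening campaign, cut at about 2.9% in these data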;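 also: PERK kinase domain activated by AP20187 dimerizer at 100 nM; 0% = DMSO with dimerizer and 100% = rapamycin at 8.4 µM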
WT yeast gro inh = growth inhibition of WT yeast, mitochondrial fusion screen; mitochondrial fusion phenotypic screen, WT strain; inhibition, % at 10 µM; 2.1% of 190,000 active; in the data active = inhibition above about 58%; tested in S. cerevisiae
Arbovirus anti = arbovirus infection inhibition. inhibition, % at 10 µM. 0.37% of 200,000 active. arbovirus infection cell-based antiviral screen. AID 1251; in the data active = inhibition above about 30%
ROMK hit retest = confirmation of human ROMK potassium channel modulators | shares compounds with ROMK primary | ROMK thallium flux, fluorescence ratio; stronger effect = lower value | normalized thallium flux (F/F0 slope) at 10 µM | 54% of 3,000 active;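 active = Flux at 10 µM at least 3 SD below or above vehicle control mean in one or both replicates; inconclusive = no clear call, values can overlap the other calls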
An asterisk follows results filed as active; ? = inconclusive; . = not tested or not shown.

SMILES | ROMK primary | PERK inhibitor | WT yeast gro inh | Arbovirus anti | ROMK hit retest
Cc1cccc(N2C(=O)NC(=O)/C(=C\C=C\c3ccco3)C2=O)c1 | -14* | 0 | . | . | 0.046*
CCOC(=O)[C@]1(C#N)[C@@H]2C=CC(C(C)=O)=CN2[C@@H](C(N)=O)[C@@H]1c1ccsc1 | -3.6* | 2 | -7 | 13 | 0.049*
Cc1ccc(-n2cc(CNC(C)Cc3cnccn3)c(-c3cccc(C)c3)n2)cc1 (stereo not drawn) | -3.6* | 1 | 66* | -13 | 0.06*
CCC(=NCc1ccco1)c1c(O)n(C2CCCCC2)c(=O)[nH]c1=O | -4* | -1 | 18 | 10 | 0.054*
Cc1cccc(-n2c(=S)[nH]c3ccccc3c2=O)n1 | 2.5* | 2 | -16 | 0 | 0.075
OC(c1cccc(Cl)c1)(c1cccc(Cl)c1)C1CN2CCC1CC2 (stereo not drawn) | -4.5* | 0 | -16 | -36 | 0.052*
CC(C)N1CCN(Cc2cc3c(cc2Cl)OCO3)CC1CCO (stereo not drawn) | . | 1 | . | . | .
Cc1ccc(N2C(=O)NC(=O)/C(=C\C=C\c3ccco3)C2=O)cc1 | . | 0 | . | . | .
C#CCOc1cc(C2C3=C(COC3=O)Nc3cc4c(cc32)OCO4)ccc1OC (stereo not drawn) | 3.5* | -1 | 27 | -7 | 0.086
Cc1c(CCN)ccc2c1[nH]c1ccccc12 | -3.2* | 0 | . | . | 0.066*
COc1ccc(OC)c(N2C(=O)NC(=O)C(CCc3ccncc3)(CCc3ccncc3)C2=O)c1 | 1.2 | 1 | -5 | 10 | .
CC1(C)C[C@H]2C=C(C=O)[C@]3(C=O)C[C@]3(C)[C@H]2C1 | -9.9* | 0 | 80 | -36 | 0.05*
Cn1c(=O)n(C)c2cc([N+](=O)[O-])c(N3CCNCC3)cc21 | 0.063 | -1 | 2 | 4 | .
CN1c2ccc([N+](=O)[O-])cc2CC2(C(=O)NC(=O)N(c3ccc(Br)cc3)C2=O)C1c1ccccc1 (stereo not drawn) | . | 0 | 9 | 17 | 0.072
CCOC(=O)c1cc2c(cn1)[nH]c1ccccc12 | . | 1 | -11 | 3 | ?
FC(F)(F)c1cccc(N2CCNCC2)c1 | . | 1 | -1 | -1 | .
Cc1cc(C=C2C(=O)NC(=O)NC2=O)c(C)n1-c1cccnc1 | . | 1 | . | . | .
c1ccc2c(c1)Sc1ccccc1N2CC1CN2CCC1CC2 (stereo not drawn) | . | 0 | . | . | 0.04*
CN(C)c1ccc(/C=C/[N+](=O)[O-])cc1 | -4.1* | 1 | -3 | -2 | 0.037*
CC1CCN(C(=O)CCl)CC1 | 0.17 | 1 | 1 | -2 | .
Cc1cccc(NC(=S)N2CC3CC(C2)c2cccc(=O)n2C3)c1C (stereo not drawn) | . | 1 | -3 | 0 | .
CCCCC(=O)N/N=C/c1c(O)n(CC)c(=S)[nH]c1=O | 1.9* | 0 | -2 | 4 | 0.077
C1CNC2NCCNC2N1 (stereo not drawn) | -0.38 | 1 | -6 | 12 | .
Cc1nonc1OCCNCCNc1ccc([N+](=O)[O-])c2cccnc12 | -5.3* | 0 | -1 | 0 | 0.053*
O=C1N(c2cccc(Cl)c2)C(c2cccnc2)N2CCCN12 (stereo not drawn) | -0.068 | 2 | -6 | -6 | .
SMILES | ROMK primary | PERK inhibitor | WT yeast gro inh | Arbovirus anti | ROMK hit retest
COc1ccc(S(=O)(=O)NC(CC(=O)N2CCC3(CC2)OCCO3)c2ccco2)cc1 (stereo not drawn) | . | -2 | 3 | 3 | .
CCCC(C)C1(CC)C(=O)NC(=O)N=C1N (stereo not drawn) | 0.54 | 1 | -3 | -13 | .
Cn1c(O)c(C=Nc2ccccc2-c2ccccc2)c(=O)n(C)c1=O | 0.18 | -1 | . | . | .
C/C(=C\c1ccc(N(C)C)cc1)[N+](=O)[O-] | -3.7* | 0 | -9 | 11 | 0.051*
O=C1NC(=O)N(c2ccccc2)C(=O)/C1=C/C=C/c1ccco1 | -9.6* | 0 | . | . | 0.046*
O=C(c1ccc2c(c1)ncn2C1CCCCC1)N1CCC2(CC1)OCCO2 | 2.4* | -1 | 14 | 0 | 0.088
Cc1cccc(-n2c(C)nc3ccccc3c2=O)n1 | 0.26 | 0 | -19 | 9 | .
CN1CCC(C)(O)C2CCCCC21 (stereo not drawn) | -11* | 0 | 2 | 6 | 0.082
CN1C(=O)C(=Cc2ccccc2Oc2ccc(Cl)cc2)C(=O)N(C)C1=O | . | 1 | -5 | 3 | 0.084
Clc1ccc2c(c1)C(OC1CN3CCC1CC3)c1ccccc1CS2 (stereo not drawn) | . | -1 | 22 | -34 | .
O=C1NCCN2CCCC12 (stereo not drawn) | 0.049 | 1 | 13 | -3 | .
CCOC(=O)c1nc2ccccc2c(=O)n1-c1ccc(C)cc1C | . | 0 | 2 | 6 | .
Cc1ccc(N2C(=O)NC(=O)/C(=C\C=C\c3ccco3)C2=O)cc1C | -8.6* | 1 | -7 | -1 | 0.039*
O=C1N(c2ccccc2)C(c2cccnc2)N2CCCN12 (stereo not drawn) | 2.5* | 2 | 2 | -2 | 0.087
CN(C)c1ccc(C(=O)c2ccc(N(C)C)cc2)cc1 | 1.9 | -1 | 2 | -10 | .
N=c1c[n+](CC23CC4CC(CC(C4)C2)C3)[n-]o1 | . | 1 | -16 | 9 | .
CCC(CC)NC1CCCCC1OC (stereo not drawn) | -0.073 | 0 | -11 | 5 | .
COc1ccccc1CCNC1CCC(C(C)(C)C)CC1 (stereo not drawn) | -5.8* | -1 | 13 | 22 | 0.059*
C=CCN1C(=O)/C(=C/c2cc(C)n(-c3cccnc3)c2C)C(=O)NC1=S | -2.9* | 1 | -2 | 2 | 0.067*
O=C1NC(=O)C(=Cc2coc3ccc(O)cc3c2=O)C(=O)N1 | . | 1 | . | . | 0.043*
O=C(O)C1C2CC3CC(C2)CC1(n1ncc(N2CCC4(CC2)OCCO4)c(Cl)c1=O)C3 (stereo not drawn) | . | 2 | . | . | .
Cn1c(O)c(/C=C/C=Nc2ccccc2)c(=O)n(C)c1=O | . | 0 | 2 | -5 | 0.051*
CCNCCNc1ccc([N+](=O)[O-])c2cccnc12 | . | 0 | . | . | .
O=C(Cc1ccccc1)OC(COCc1ccccc1)CN1CCOCC1 (stereo not drawn) | . | 1 | -9 | 3 | .
CCc1nc(N2CCNCC2)c(C#N)c2c1CSC(C)(C)C2 | -3.7* | -1 | -4 | 17 | 0.075
SMILES | ROMK primary | PERK inhibitor | WT yeast gro inh | Arbovirus anti | ROMK hit retest
Cc1[nH]c2c(C(F)(F)F)cccc2c1CCN | -0.88 | 0 | -5 | -6 | .
Nc1ccccc1-[n+]1c(-c2ccccc2)cc(-c2ccccc2)cc1-c1ccccc1 | . | 1 | . | . | 0.062*
Cn1c(N2CCNCC2)nc2ccccc21 | . | 1 | 8 | -2 | .
CN1C(=O)C(=Cc2ccccc2OCc2ccc(Cl)cc2)C(=O)N(C)C1=O | . | 0 | 9 | -1 | .
CC(C)Cc1nc(N2CCNCC2)c(C#N)c2c1CCC2 | . | 0 | . | . | .
CCn1ccnc1CN1CCCC(C(=O)c2cc(F)ccc2OC)C1 (stereo not drawn) | 0.036 | 0 | 16 | 11 | .
COc1cccc(C(=O)N2CCC3(CC2)OCCO3)c1 | 0.33 | 2 | . | . | .
Cc1ccc(-c2nc(N(C)C3CCN(C)CC3)c3ccccc3n2)cc1 | -1.1 | -2 | 38 | -37 | .
O=C(/C=C/c1c[nH]c2ccccc12)c1c(O)n(CCc2ccccc2)c(=O)[nH]c1=O | . | 0 | . | . | 0.04*
CSCCC(N=Cc1c(O)n(-c2ccc(Cl)cc2)c(=O)[nH]c1=O)C(=O)OC(C)(C)C (stereo not drawn) | 0.39 | -1 | 6 | -1 | .
